19 compounds from PubChem BioAssay (NCATS) can be followed below.

Records with an inconclusive call do not appear. Values without a mark were called inactive. Activity calls are given as the source filed them. Calls follow the shape of the dose curve; as a rule, active = well fitted inhibition curve with a large enough effect; inconclusive = small, poorly fitted or top-dose-only effect; inactive = flat fitted curve, though single readings scatter.

What all share (experiment): Cytotoxic Profiling of Annotated Libraries Using Quantitative High-Throughput Screening (AID 1296008); also: nearly all actives have a fitted effect of over 60% in size
Holding throughout (details): Five cell lines viability, CellTiter-Glo ATP luminescence, 48-72 h; max response: active compounds read low

Test [1] concerns CRL-7250. The procedure, abridged:
(§1)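 Cells exposed to compounds for 48 or 72 hr at 37 degrees Celsius. Viability read as ATP-coupled luminescence with CellTiter-Glo after 10 min at room temperature.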

Test [2] relates to HEK293. In a few lines: as §1
Test [3] concerns HaCat. In a few lines: as §1
Test [4] has as its system KB-3-1. The procedure, abridged: as §1
The subject of test [5] is NIH3T3. In a few lines: as §1
% is scaled to controls: 0 for no effect and ±100 for the full control effect; potency is read from the fitted curve at half-maximal effect.

Turning to `CC(C)C(N)C(=O)OCCOCn1cnc2c(=O)[nH]c(N)nc21` (stereo not given), the max response in test [1] is 2.37%; in test [2], 1.16%; in test [3], -13.5%; in test [4], -4.91%; in test [5], 1.39%.

Turning to `COc1ccc(/C=C\C(=O)O)c(O[C@@H]2O[C@H](CO)[C@@H](O)[C@H](O)[C@H]2O)c1`, the result in test [1] and in test [4] was inactive. Besides, the figures for the max response in test [2], in test [3] and in test [5] were -0.642%, -1.35% and 0.681%, respectively.

For the compound `C=C1C(=O)OC2CC(C)=C(C(C)CCCO)C(O)C12` (stereo not given), the compound was called inactive in test [1] and in test [4]. In addition, the results for the max response in test [2] and in test [3] were -3.2% and -11.4%, respectively.

For `C=C1C(O)C[C@@H]2C(C(=O)O)=CO[C@@H](O[C@@H]3O[C@H](CO)[C@@H](O)[C@H](O)[C@H]3OC(=O)c3ccc(O)cc3)[C@H]12` (stereo not given in full), the max response was -1.69% in test [1], -0.967% in test [2], 0.151% in test [3] and 4.25% in test [5]. Also, the compound was called inactive in test [4].

Consider `COc1nc2sc(C(=O)NC3CC3)c(N)c2c(C)c1Cl`, for which the max response is -8.27% in test [1], -8.8% in test [2] and -34.1% in test [3]. Moreover, in test [4], the compound was classed as inactive.

`CC1=C(C)C(=O)OC(C(C)C2CCC3C4C5OC5C5(O)CC(OC6OC(CO)C(OC7OC(C)C(O)C(O)C7O)C(O)C6O)CC(O)C5(C)C4CCC23C)C1` (stereo not given): the outcome in test [1] and in test [4] was inactive. In addition, the max response in test [2] was -0.932%; in test [3] it was 4.81%; in test [5], 3.69%.

On to `CC(C)[C@@H]1C(=O)N(S(C)(=O)=O)[C@@H]2CCN(C(=O)/C=C/CN3CCCCC3)[C@H]21`, for which the outcome in test [1] was inactive. Also, the max response in test [2] is -1.35%; in test [3] it was -0.855%; in test [4], 5.42%; in test [5], 1.85%.

As to `C=C1C(=O)O[C@@H]2/C=C(\C)C(=O)/C=C/[C@](C)(O)C[C@@H](OC(=O)C(C)C)[C@@H]12`, the Potency in test [1] is 4.04 µM (active); in test [2] it was 0.805 µM (active); in test [3] it was 2.02 µM (active); in test [4] it was 7.18 µM (active); in test [5], 2.55 µM (active).

Regarding `C[C@@H](O)[C@H](NC(=O)c1ccc(C#Cc2ccc(CN3CCOCC3)cc2)cc1)C(=O)NO`, the max response in test [1] was -14.3%; in test [2], -16.7%; in test [3] it was -21.7%; in test [5], 3.18%. Also, in test [4], the result was inactive.

With `COc1ccc(-c2c(-c3cc(C(=O)O)ccn3)ncn2C)cc1`, the max response in test [1] was 4.8%; in test [2] it was -1.7%; in test [3] it was -1.2%; in test [4], 4.75%.

Take `OC[C@H]1O[C@@H](O[C@H]2[C@H](OCc3ccccc3)O[C@H](CO[C@@H]3OC[C@@H](O)[C@H](O)[C@H]3O)[C@@H](O)[C@@H]2O)[C@H](O)[C@@H](O)[C@@H]1O`: the max response was -6.77% in test [1]; 0.36% in test [2]; -3.65% in test [3]; 4.93% in test [4]; -3.84% in test [5].

Turning to `CC(=O)OC[C@H]1O[C@H](O[C@]2(CO)O[C@H](CO)[C@@H](OC(=O)/C=C/c3ccccc3)[C@@H]2O)[C@H](O)[C@@H](O)[C@@H]1O`, the max response in test [1] is -26.1%; in test [2] it was 2.62%; in test [3] it was -2.48%; in test [5], -0.33%. For the same compound, in test [4], the compound was classed as inactive.

As for `N#Cc1ccc2[nH]cc(CCCCN3CCN(c4ccc5oc(C(N)=O)cc5c4)CC3)c2c1`, the results for the max response in test [1], in test [3] and in test [4] were -7.54%, -11.5% and -15.8%, respectively. Also, the Potency in test [2] is 8.2 µM (active).

On to `CC(C)c1cc(C(=O)N2CC[C@@H](NC(=O)C3CC3)C2)n[nH]1`, for which the max response is -17.8% in test [1]; -9.12% in test [2]; 0.869% in test [3]; 2.09% in test [4]; -14.5% in test [5].

With `Cc1nc(NC(=O)N2CCCC2C(N)=O)sc1-c1csc(C(C)(C)C)n1` (stereo not given), the max response was -8.95% in test [1] and -25.9% in test [2]. In test [3], the Potency is 5.17 µM (active). The call in test [4] was inactive.

Take `COc1ccc([C@@]2(O)c3c(ccc4c3OC(C)(CCC=C(C)C)C=C4)NC(=O)[C@@H]2OC)cc1` (stereo not given in full): the max response in test [1] is 4.89%; in test [2], -3.72%; in test [3], 1.02%; in test [4], 4.57%; in test [5], -14.3%.

Turning to `CCCCc1ccc(C(=O)Nc2cc(-c3ccc(Cl)cc3)nn2-c2ccc(Cl)cc2)cc1`, the max response in test [1] was -0.768%; in test [2] it was -22.4%; in test [3], -3.42%; in test [4] it was -4.76%; in test [5] it was -1.01%.

As for `C[C@@H]1O[C@@H](O[C@H]2[C@H](O)[C@@H](O[C@@H]3O[C@H](CO)[C@@H](O)[C@H](O[C@@H]4O[C@H](CO)[C@@H](O)[C@H](O)[C@H]4O)[C@H]3O)[C@H](O[C@H]3CC[C@@]4(C)C(=CC[C@@H]5C4CC[C@@]4(C)C5C[C@@H]5OC6(CC[C@@](C)(CO[C@@H]7O[C@H](CO)[C@@H](O)[C@H](O)[C@H]7O)O6)[C@@H](C)[C@@H]54)C3)O[C@@H]2CO)[C@H](O)[C@H](O)[C@H]1O` (stereo not given in full), the max response is -2.4% in test [1]; 3.47% in test [2]; -19% in test [3]; 4.11% in test [4]; 3.35% in test [5].

`NCc1c[nH]c(=S)n1[C@@H]1CCc2c(F)cc(F)cc2C1`: the result in test [1] was inactive. In addition, the max response in test [2] was -9.28%; in test [3] it was 3.97%; in test [4], -4.38%; in test [5], -1.29%.
